Experimental data published in paper PMC9911399, “Two distinct binding modes provide the RNA-binding protein RbFox with extraordinary sequence specificity”.
Positions count from the first letter of the chain named. Over roughly 16,000 sequences, “ka relative to ugcaugu” has its median near 0.0091; the highest 2% begin near 0.032. This is one part of a sample in which the highest values are shown more often than they occur.

T1: RBFOX1 RRM (Homo sapiens, UniProt Q9NWB1 109-208)
T1 sequence: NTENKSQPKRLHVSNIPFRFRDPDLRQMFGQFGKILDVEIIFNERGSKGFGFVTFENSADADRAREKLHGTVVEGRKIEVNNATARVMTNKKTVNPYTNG

B1: GGCUAAG (DNA:RNA)
RNA: GGGAGACCGGAAUUCAGAUUGUCCGGCUAAGUUAAAUCCCGUCGUAGCCACCA
DNA 1: CAATCTGAATTCCGGTCTCCC
DNA 2: TGGTGGCTACGACGGGATT
B2: CUCGGCA (DNA:RNA)
RNA: B1 RNA with G25C, G26U, U28G, A29G, A30C, G31A
DNA 1: CAATCTGAATTCCGGTCTCCC
DNA 2: TGGTGGCTACGACGGGATT
B3: AACGACU (DNA:RNA)
RNA: B1 RNA with G25A, G26A, U28G, A30C, G31U
DNA 1: CAATCTGAATTCCGGTCTCCC
DNA 2: TGGTGGCTACGACGGGATT
B4: AUAAAAA (DNA:RNA)
RNA: B1 RNA with G25A, G26U, C27A, U28A, G31A
DNA 1: CAATCTGAATTCCGGTCTCCC
DNA 2: TGGTGGCTACGACGGGATT
B5: UUAUCUG (DNA:RNA)
RNA: B1 RNA with G25U, G26U, C27A, A29C, A30U
DNA 1: CAATCTGAATTCCGGTCTCCC
DNA 2: TGGTGGCTACGACGGGATT
B6: AAGCACG (DNA:RNA)
RNA: B1 RNA with G25A, G26A, C27G, U28C, A30C
DNA 1: CAATCTGAATTCCGGTCTCCC
DNA 2: TGGTGGCTACGACGGGATT
B7: AAGCACC (DNA:RNA)
RNA: B1 RNA with G25A, G26A, C27G, U28C, A30C, G31C
DNA 1: CAATCTGAATTCCGGTCTCCC
DNA 2: TGGTGGCTACGACGGGATT
B8: AAGCCCG (DNA:RNA)
RNA: B1 RNA with G25A, G26A, C27G, U28C, A29C, A30C
DNA 1: CAATCTGAATTCCGGTCTCCC
DNA 2: TGGTGGCTACGACGGGATT
B9: AAAACAC (DNA:RNA)
RNA: B1 RNA with G25A, G26A, C27A, U28A, A29C, G31C
DNA 1: CAATCTGAATTCCGGTCTCCC
DNA 2: TGGTGGCTACGACGGGATT
B10: CAUCUUU (DNA:RNA)
RNA: GGGAGACCGGAAUUCAGAUUGUCCCAUCUUUUUAAAUCCCGUCGUAGCCACCA
DNA 1: CAATCTGAATTCCGGTCTCCC
DNA 2: TGGTGGCTACGACGGGATT
B11: CUGCCUG (DNA:RNA)
RNA: B10 RNA with A26U, U27G, U29C, U31G
DNA 1: CAATCTGAATTCCGGTCTCCC
DNA 2: TGGTGGCTACGACGGGATT
B12: UGCUGUU (DNA:RNA)
RNA: B1 RNA with G25U, A29G, A30U, G31U
DNA 1: CAATCTGAATTCCGGTCTCCC
DNA 2: TGGTGGCTACGACGGGATT
B13: UGCCCUG (DNA:RNA)
RNA: B1 RNA with G25U, U28C, A29C, A30U
DNA 1: CAATCTGAATTCCGGTCTCCC
DNA 2: TGGTGGCTACGACGGGATT
B14: UGCCGGU (DNA:RNA)
RNA: B10 RNA with C25U, A26G, U27C, U29G, U30G
DNA 1: CAATCTGAATTCCGGTCTCCC
DNA 2: TGGTGGCTACGACGGGATT
B15: UGCCUGU (DNA:RNA)
RNA: B10 RNA with C25U, A26G, U27C, U30G
DNA 1: CAATCTGAATTCCGGTCTCCC
DNA 2: TGGTGGCTACGACGGGATT
B16: CUGUGCC (DNA:RNA)
RNA: B10 RNA with A26U, U27G, C28U, U29G, U30C, U31C
DNA 1: CAATCTGAATTCCGGTCTCCC
DNA 2: TGGTGGCTACGACGGGATT
B17: CGUUCGA (DNA:RNA)
RNA: B10 RNA with A26G, C28U, U29C, U30G, U31A
DNA 1: CAATCTGAATTCCGGTCTCCC
DNA 2: TGGTGGCTACGACGGGATT
B18: AUUUAUA (DNA:RNA)
RNA: B10 RNA with C25A, A26U, C28U, U29A, U31A
DNA 1: CAATCTGAATTCCGGTCTCCC
DNA 2: TGGTGGCTACGACGGGATT
B19: AGUACGU (DNA:RNA)
RNA: B10 RNA with C25A, A26G, C28A, U29C, U30G
DNA 1: CAATCTGAATTCCGGTCTCCC
DNA 2: TGGTGGCTACGACGGGATT
B20: GUUGUCC (DNA:RNA)
RNA: B10 RNA with C25G, A26U, C28G, U30C, U31C
DNA 1: CAATCTGAATTCCGGTCTCCC
DNA 2: TGGTGGCTACGACGGGATT

biological target: T1, RBFOX1 RRM; test: EMSA; HiTS-Eq, 1 nM pool, 10 min; buffer printed only for the single-RNA assays: 10 mM Tris pH 7.5, 150 mM NaCl, 3.4 mM EDTA, 0.001% NP-40, 30 C; conditions: tags: His6 N-terminal (pET28a); label: 5' 32P
Procedure, shortened: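 Relative association constants, normalised to the cognate motif, were derived by comparing read counts of each RNA species with those of the control reaction. The RNA sequenced was the free fraction, separated by 8% native PAGE after a 10 min equilibration in 50 µL of 1 nM 5′-radiolabelled RNA (7 randomized nucleotides) with increasing concentrations of purified wild-type or mutant RbFox RRM.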

Binder	binding signal
B1	0.0134 KA relative to UGCAUGU
B2	0.0189 KA relative to UGCAUGU
B3	0.00509 KA relative to UGCAUGU
B4	0.00125 KA relative to UGCAUGU
B5	0.0132 KA relative to UGCAUGU
B6	0.0333 KA relative to UGCAUGU
B7	0.00479 KA relative to UGCAUGU
B8	0.00982 KA relative to UGCAUGU
B9	0.00144 KA relative to UGCAUGU
B10	0.00311 KA relative to UGCAUGU
B11	0.0391 KA relative to UGCAUGU
B12	0.0254 KA relative to UGCAUGU
B13	0.025 KA relative to UGCAUGU
B14	0.0131 KA relative to UGCAUGU
B15	0.0501 KA relative to UGCAUGU
B16	0.0119 KA relative to UGCAUGU
B17	0.0138 KA relative to UGCAUGU
B18	0.00157 KA relative to UGCAUGU
B19	0.00915 KA relative to UGCAUGU
B20	0.0202 KA relative to UGCAUGU
